Test results from publication PMC7862700, “An all-to-all approach to the identification of sequence-specific readers for epigenetic DNA modifications on cytosine”.

How the values were obtained:
Test in all cases: DAPPL (digital affinity profiling via proximity ligation, sequencing); 10 mM Tris-HCl pH 7.5, 50 mM NaCl, 1 mM DTT, 4% glycerol, room temperature, 30 min; GST-TFs on glutathione beads, 16-mer random dsDNA library, 0.1% formaldehyde crosslink after washing; high values mean tight binding
Conditions in all cases: protein: recombinant; tags: N-terminal GST; dsDNA, one strand shown
FLI1 = target: T1, FLI1 (Homo sapiens, UniProt Q01543 1-452)
T1 sequence: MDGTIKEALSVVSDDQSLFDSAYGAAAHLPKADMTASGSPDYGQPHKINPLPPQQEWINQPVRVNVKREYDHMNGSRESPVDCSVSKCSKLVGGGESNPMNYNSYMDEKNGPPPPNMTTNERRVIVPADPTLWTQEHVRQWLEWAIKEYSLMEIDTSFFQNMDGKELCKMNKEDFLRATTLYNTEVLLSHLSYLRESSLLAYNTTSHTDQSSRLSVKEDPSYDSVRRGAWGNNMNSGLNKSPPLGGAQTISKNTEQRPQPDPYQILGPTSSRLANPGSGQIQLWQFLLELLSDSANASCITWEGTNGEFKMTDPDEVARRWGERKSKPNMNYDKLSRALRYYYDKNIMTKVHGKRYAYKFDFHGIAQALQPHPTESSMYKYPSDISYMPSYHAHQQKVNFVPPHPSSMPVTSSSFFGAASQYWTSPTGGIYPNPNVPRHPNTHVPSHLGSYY
Outline: (§1)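 Each value of binding signal is a hexamer's read frequency for a factor divided by the same hexamer's frequency in the tag-only sample. Barcoded, bead-captured GST fusions of human transcription factors made in yeast were pooled with that sample and incubated with 200 nmole of a random double-stranded 16-mer DNA library in Tris/NaCl/DTT/glycerol buffer at room temperature for 30 min. Washing, 0.1% formaldehyde crosslinking, proximity ligation, PCR and Illumina NextSeq500 sequencing followed.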

ELK1 = target: T2, ELK1 (Homo sapiens, UniProt P19419 1-428)
T2 sequence: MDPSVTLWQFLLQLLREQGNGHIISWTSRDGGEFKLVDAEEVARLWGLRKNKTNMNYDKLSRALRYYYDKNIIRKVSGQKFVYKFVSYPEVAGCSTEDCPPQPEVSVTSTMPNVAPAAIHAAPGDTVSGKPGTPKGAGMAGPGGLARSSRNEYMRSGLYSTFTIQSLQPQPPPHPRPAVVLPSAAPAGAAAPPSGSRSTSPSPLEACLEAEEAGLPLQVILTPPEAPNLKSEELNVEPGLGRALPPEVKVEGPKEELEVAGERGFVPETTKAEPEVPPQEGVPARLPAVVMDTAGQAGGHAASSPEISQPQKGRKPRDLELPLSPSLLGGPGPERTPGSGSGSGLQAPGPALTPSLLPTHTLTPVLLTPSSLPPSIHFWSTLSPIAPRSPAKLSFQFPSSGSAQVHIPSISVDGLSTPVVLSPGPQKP
Outline: as §1

GABPA = target: T3, GABPA (Homo sapiens, UniProt Q06546 1-454)
T3 sequence: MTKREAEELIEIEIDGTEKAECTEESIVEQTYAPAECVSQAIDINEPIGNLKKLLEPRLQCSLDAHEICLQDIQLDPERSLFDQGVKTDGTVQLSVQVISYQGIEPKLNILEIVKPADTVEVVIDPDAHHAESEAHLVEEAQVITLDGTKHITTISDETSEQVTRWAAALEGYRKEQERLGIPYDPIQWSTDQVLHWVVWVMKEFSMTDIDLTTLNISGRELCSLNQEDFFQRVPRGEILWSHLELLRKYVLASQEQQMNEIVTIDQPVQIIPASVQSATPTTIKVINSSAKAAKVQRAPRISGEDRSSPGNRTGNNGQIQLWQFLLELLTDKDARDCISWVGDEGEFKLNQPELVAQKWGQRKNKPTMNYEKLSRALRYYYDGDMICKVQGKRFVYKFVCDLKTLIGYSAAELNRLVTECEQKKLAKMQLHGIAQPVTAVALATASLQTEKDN
Outline: as §1

ERG = target: T4, ERG (Homo sapiens, UniProt P11308 1-479)
T4 sequence: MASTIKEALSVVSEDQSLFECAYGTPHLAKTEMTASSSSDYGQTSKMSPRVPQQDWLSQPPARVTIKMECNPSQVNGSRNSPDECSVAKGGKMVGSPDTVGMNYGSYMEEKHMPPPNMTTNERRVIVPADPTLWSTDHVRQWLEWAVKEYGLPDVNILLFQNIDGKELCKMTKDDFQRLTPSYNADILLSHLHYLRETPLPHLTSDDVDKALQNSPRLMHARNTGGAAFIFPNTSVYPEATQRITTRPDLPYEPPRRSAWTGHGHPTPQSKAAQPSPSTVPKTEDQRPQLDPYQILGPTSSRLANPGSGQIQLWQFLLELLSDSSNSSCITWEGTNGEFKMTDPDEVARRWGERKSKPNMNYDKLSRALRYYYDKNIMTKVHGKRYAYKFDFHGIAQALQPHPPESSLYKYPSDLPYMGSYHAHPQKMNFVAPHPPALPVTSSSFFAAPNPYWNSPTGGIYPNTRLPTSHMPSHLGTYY
Outline: as §1

ELF1 = ELF1 (Homo sapiens, UniProt P32519 1-619)
Sequence of ELF1 (P32519 whole entry): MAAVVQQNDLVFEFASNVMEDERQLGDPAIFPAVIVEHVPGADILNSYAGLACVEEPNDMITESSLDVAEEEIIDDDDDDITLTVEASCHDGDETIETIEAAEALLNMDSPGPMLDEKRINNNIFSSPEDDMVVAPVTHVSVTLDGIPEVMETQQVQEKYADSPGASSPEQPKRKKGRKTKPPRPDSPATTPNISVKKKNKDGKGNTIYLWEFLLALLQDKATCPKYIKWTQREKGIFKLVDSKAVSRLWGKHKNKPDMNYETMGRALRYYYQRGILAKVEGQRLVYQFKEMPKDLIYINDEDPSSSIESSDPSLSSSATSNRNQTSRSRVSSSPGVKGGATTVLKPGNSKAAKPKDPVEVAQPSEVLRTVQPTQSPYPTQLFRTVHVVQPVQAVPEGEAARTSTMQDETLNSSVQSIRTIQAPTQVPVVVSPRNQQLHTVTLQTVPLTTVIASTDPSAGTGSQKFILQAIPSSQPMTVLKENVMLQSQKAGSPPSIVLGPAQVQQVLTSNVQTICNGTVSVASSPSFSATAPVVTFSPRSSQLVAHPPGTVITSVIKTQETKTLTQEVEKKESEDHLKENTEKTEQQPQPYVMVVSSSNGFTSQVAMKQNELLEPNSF
Outline: as §1

EHF = target: T5, EHF (Homo sapiens, UniProt Q9NZC4 1-300)
T5 sequence: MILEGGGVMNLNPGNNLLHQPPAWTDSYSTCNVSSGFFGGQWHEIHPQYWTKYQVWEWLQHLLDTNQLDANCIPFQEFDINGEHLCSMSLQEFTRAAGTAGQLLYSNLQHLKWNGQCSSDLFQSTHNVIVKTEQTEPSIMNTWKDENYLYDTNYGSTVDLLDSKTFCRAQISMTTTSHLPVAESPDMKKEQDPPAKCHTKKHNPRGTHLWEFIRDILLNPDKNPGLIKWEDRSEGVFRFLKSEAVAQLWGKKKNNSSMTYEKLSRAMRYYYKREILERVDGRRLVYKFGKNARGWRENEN
Outline: as §1

SPI1 = SPI1 (Homo sapiens, UniProt P17947 1-270)
Outline: as §1

SPIB = SPIB (Homo sapiens, UniProt Q01892 1-262)
Sequence of SPIB (Q01892 whole entry): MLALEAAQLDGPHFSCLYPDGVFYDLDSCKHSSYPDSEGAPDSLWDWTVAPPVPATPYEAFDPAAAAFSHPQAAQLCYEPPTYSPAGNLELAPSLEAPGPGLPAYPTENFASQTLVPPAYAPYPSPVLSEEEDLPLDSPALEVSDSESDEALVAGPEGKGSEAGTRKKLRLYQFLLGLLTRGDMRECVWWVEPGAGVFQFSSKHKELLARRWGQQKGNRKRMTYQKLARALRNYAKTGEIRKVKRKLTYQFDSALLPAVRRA
Outline: as §1

ELK3 = target: T6, ELK3 (Homo sapiens, UniProt P41970 1-407)
T6 sequence: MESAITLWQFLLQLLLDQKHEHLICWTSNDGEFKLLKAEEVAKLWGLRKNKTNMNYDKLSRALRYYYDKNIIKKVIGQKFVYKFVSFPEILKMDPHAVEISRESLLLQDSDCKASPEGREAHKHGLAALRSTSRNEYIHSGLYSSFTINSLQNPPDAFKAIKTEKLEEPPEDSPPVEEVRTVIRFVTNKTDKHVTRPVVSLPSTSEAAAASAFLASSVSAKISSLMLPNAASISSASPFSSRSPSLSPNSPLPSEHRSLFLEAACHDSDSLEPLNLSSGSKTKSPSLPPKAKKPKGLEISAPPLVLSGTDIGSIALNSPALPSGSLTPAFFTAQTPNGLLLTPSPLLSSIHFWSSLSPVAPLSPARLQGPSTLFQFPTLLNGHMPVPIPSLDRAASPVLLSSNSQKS
Outline: as §1

TCATTC
binding signal (FLI1): 1.27 fold enrichment (6-mer frequency, TF over GST control) | binding signal (ELK1): 1.22 fold enrichment (6-mer frequency, TF over GST control) | binding signal (GABPA): 1.26 fold enrichment (6-mer frequency, TF over GST control) | binding signal (ERG): 1.27 fold enrichment (6-mer frequency, TF over GST control) | binding signal (ELF1): 1.28 fold enrichment (6-mer frequency, TF over GST control) | binding signal (EHF): 1.17 fold enrichment (6-mer frequency, TF over GST control) | binding signal (SPI1): 1.24 fold enrichment (6-mer frequency, TF over GST control) | binding signal (SPIB): 1.19 fold enrichment (6-mer frequency, TF over GST control) | binding signal (ELK3): 1.28 fold enrichment (6-mer frequency, TF over GST control)
